Laboratory results taken from PubChem BioAssay (NCATS).
Results filed as inconclusive are left out. Active and inactive are the calls of the source. Calls follow the shape of the dose curve; as a rule, active = well fitted cell-killing curve with a large enough effect; inconclusive = small, poorly fitted or top-dose-only effect; inactive = flat fitted curve, though single readings scatter.

Target: Phenylethanolamine N-methyltransferase (Homo sapiens) (UniProt P11086)
Sequence (P11086 whole entry, looked up): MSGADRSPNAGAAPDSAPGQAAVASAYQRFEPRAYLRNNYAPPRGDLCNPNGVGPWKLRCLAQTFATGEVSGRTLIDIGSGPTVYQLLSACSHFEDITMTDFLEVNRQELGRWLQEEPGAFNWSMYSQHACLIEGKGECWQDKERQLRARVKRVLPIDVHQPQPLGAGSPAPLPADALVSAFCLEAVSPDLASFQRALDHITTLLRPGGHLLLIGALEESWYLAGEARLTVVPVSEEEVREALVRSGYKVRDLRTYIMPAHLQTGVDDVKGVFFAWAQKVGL
Experiment: Confirmatory Screen for Target Class Profiling of Small Molecule Inhibitors of Methyltransferases (AID 1745852)
Conditions: MTase-Glo luminescence, SAH detection, recombinant enzyme; measured here: PNMT max response; stronger effect = lower value
For COc1cc(/C=C/C(=O)O[C@H]2[C@@H]3C=CO[C@@H](O[C@@H]4O[C@H](CO)[C@@H](O)[C@H](O)[C@H]4O)[C@@H]3[C@@]3(CO)O[C@@H]23)ccc1O, the activity was -3.15%.
For O=C(NCC(=O)N1CCCC1)Nc1ccc2ccccc2c1, the activity was -8.32%.
In the case of CC(=O)c1c(C)cccc1O[C@@H]1O[C@H](CO)[C@@H](O)[C@H](O)[C@H]1O, the activity is reported as -3.91%.
O=C(O)CC(CCc1ccccc1)OC1OC(CO)C(O)C(O)C1O (centres undefined) gave an activity of -2.51%.
Molecule CC1CCCCCCCc2cc(O)cc(O)c2C(=O)O1 (centres undefined) has an activity of -64.4%.
Molecule OC[C@H]1O[C@@H](OCCc2ccccc2)[C@H](O[C@@H]2OC[C@@H](O)[C@H](O)[C@H]2O)[C@@H](O)[C@@H]1O has an activity of -1.31%.
For C=C1C(=O)O[C@@H]2CC(C)=C([C@@H](C)CCCOC(C)=O)[C@@H](O)[C@H]12, the activity was -2.38%.
Work on O=C(/C=C/c1ccc(O)cc1)OC[C@@]1(O)C=C[C@@H]2C(C(=O)O)=CO[C@@H](O[C@@H]3O[C@H](CO)[C@@H](O)[C@H](O)[C@H]3O)[C@@H]21 yielded an activity of 0.204%.
Work on CC(C)(O)C1CC=C(C(=O)OC[C@H]2O[C@@H](Oc3cc(C(=O)O)cc(O)c3O)[C@H](O)[C@@H](O)[C@@H]2O)CC1 (some centres undefined) yielded an activity of -6.07%.
In the case of C=C1CC/C=C(/CO)C(=O)C[C@@H]2[C@@H]1C[C@@]2(C)COC(C)=O, the activity is reported as 1.6%.
With COc1ccccc1CN[C@H]1CCCN[C@H]1c1ccccc1 the activity was -0.84%.
CC(=O)NC(Cc1c[nH]c2ccccc(=O)c12)C(=O)O (centres undefined) showed an activity of -0.114%.
COC(=O)[C@H](Cc1cccc(C(=N)N)c1)[C@@H](C)NC(=O)c1ccc(-c2cc[n+]([O-])cc2)cc1 showed an activity of -2.03%.
Molecule COc1c2cc(c(O[C@@H]3O[C@H](CO)[C@@H](O)[C@H](O)[C@H]3O)c1OC)CCCCC(O)CCc1ccc(O)c-2c1 (some centres undefined) has an activity of -8.72%.
In the case of C/C(=C\CC/C(C)=C/CC[C@]1(C)CCc2cc(O)cc(C)c2O1)CC/C=C(\C)C(=O)O, the activity is reported as -0.0782%.
With CSC(=O)OCC1=C[C@@H]2OC(=O)C3=CO[C@@H](O[C@@H]4O[C@H](CO)[C@@H](O)[C@H](O)[C@H]4O)[C@H]1[C@@H]32 the activity was -7.61%.
For C[C@@H]1O[C@@H](OC[C@H]2O[C@@H](OCc3ccccc3)[C@H](O)[C@@H](O)[C@@H]2O)[C@H](O)[C@H](O)[C@H]1O, the activity was -2.48%.
For CC(=O)OC/C(=C/C(=O)O)CC[C@@H]1C(C)=CC(=O)[C@@H]2C(C)(C)CCC[C@@]12C, the activity was -1.13%.
With COc1cc(C2Oc3c(OC)cc(CCCO)cc3C2CO)ccc1O (centres undefined) the activity was -8.69%.
For O=C(O)CC1(O)C(=O)Nc2ccccc21 (centres undefined), the activity was -0.0725%.
COc1c(O)cc2c(c1O)C(=O)O[C@H](C)[C@H]2O gave an activity of 0.108%.
In the case of O=C(O)CCc1ccc(NCc2cccc3c2CCCN3CCOc2ccccc2)cc1F, the activity is reported as -5.97%.
Work on CC1CC(=O)C2=C(O1)OC1(C)CCC3C(C)(C)C4OC4C(=O)C3(C)C1C2 (centres undefined) yielded an activity of -2.49%.
Work on CC(C)(O)C1CC=C(C(=O)OC[C@H]2O[C@@H](OC(=O)C3=CCC(C(C)(C)O)CC3)[C@H](O)[C@@H](O)[C@@H]2O)CC1 (some centres undefined) yielded an activity of -5.85%.
Molecule CC1(C)CC[C@]2(C(=O)O[C@@H]3O[C@H](CO)[C@@H](O)[C@H](O)[C@H]3O)CC[C@]3(C)C(=CCC4[C@@]5(C)C[C@@H](O)[C@H](O)[C@@](C)(CO)C5[C@H](O)C[C@]43C)C2[C@@H]1O (some centres undefined) has an activity of 3.8%.
With COc1cc(C2Oc3c(OC)cc(/C=C/C(=O)OC4CC(O)(C(=O)O)CC(O)C4O)cc3C2CO)ccc1O (centres undefined) the activity was -2.58%.
With COc1ccc(CC(NC(C)=O)C(=O)O)cc1 (centres undefined) the activity was -0.971%.

Test system: not listed separately
Experiment: NCATS anti-infectives library activity on HEK293 viability as a counter-qHTS vs the C. elegans viability qHTS (AID 1745854);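 also: HEK293 cells exposed to compounds for 24 hr before the viability read; % is scaled to controls: 0 for no effect and ±100 for the full control effect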
Conditions: HEK293 viability counter-screen; series mostly up to 41.8 µM
Procedure, shortened: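 Compounds were acoustically plated (several concentrations, 1:5, final up to 41.7 uM), then 1500 HEK293 cells added per well and incubated 24 hr at 37C, 5% CO2. CellTiter-Glo was added and luminescence read after 10 min.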
In the case of COc1cnc(-n2cnc(C)n2)c2[nH]cc(C(=O)C(=O)N3CCN(C(=O)c4ccccc4)CC3)c12, the outcome is reported as “inactive”.
With OCC1=C[C@@H](O)[C@@H]2C=CO[C@@H](O[C@@H]3O[C@H](CO)[C@@H](O)[C@H](O)[C@H]3O)[C@H]12 the outcome was “inactive”.
With CCc1nn(CCO)c(CC)c1Oc1cc(C#N)cc(C#N)c1 the outcome was “inactive”.
In the case of CCCCOc1nc(N)c2c(n1)N(Cc1cccc(CN3CCCC3)c1)CC(=O)N2, the outcome is reported as “inactive”.
With NCCCCN(Cc1nc2ccccc2[nH]1)[C@H]1CCCc2cccnc21 the outcome was “inactive”.
In the case of Cc1cc(OCCN2CCOCC2)nn1-c1ccc2ccccc2c1, the outcome is reported as “inactive”.
In the case of Fc1ccccc1-c1nc2ccn(Cc3ccc(-c4ccc(C(F)(F)F)cc4C(F)(F)F)nn3)cc-2n1, the outcome is reported as “inactive”.
In the case of O=C(O)c1cc(C(F)(F)F)ccc1N1CC[C@H](OCc2ccccn2)C1, the outcome is reported as “inactive”.
In the case of CCCC(C(=O)O)c1c(C)nc2ccc(Cl)cc2c1-c1ccccc1 (centres undefined), the outcome is reported as “inactive”.
For COc1cccc2c1c(O)c(C(=O)N(C)c1ccc(C(F)(F)F)cc1)c(=O)n2C, the outcome was “inactive”.
With Cc1noc2c1-c1ccccc1C(c1ccc(Cl)cc1)=N[C@H]2CC(N)=O the outcome was “inactive”.
With COC(=O)C1=CO[C@@H](O[C@@H]2O[C@H](CO)[C@@H](O)[C@H](O)[C@H]2O)[C@@H]2C(CO)=CC[C@H]12 the outcome was “inactive”.
